Measurements from PubChem BioAssay (NCI).
Several values for one entry are separate records, joined by “and”; a condition that tells them apart may be missing. Identical values can stand only once. The panel holds about 83,000 compounds, 20% with a hit somewhere; the sample as a whole holds those more often.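 Method: cells in 96-well plates; compound added at one concentration; 48 h incubation; percent growth measured; values under 10 scored active.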 Activity calls are given as the source filed them.

What follows are compounds tested on MDA-MB-468 breast (assay: NCI-60 one-dose screen, 48 h (100 = growth as untreated, 0 = no growth, -100 = all killed)). Conditions: 10 µM unless noted.
In the case of `COc1ccc(/C=C/C(=O)c2ccc(NC(=O)CSc3nc4c([nH]3)c(=O)n(C)c(=O)n4C)cc2)cc1OC`, the growth is reported as 51.8% (inactive). With `O=C(/C=C\c1ccc2c(c1)OCO2)/C=C/c1ccc2c(c1)OCO2` the growth was 20.3% (inactive). With `O=[N+]([O-])c1cccc(C(F)(F)F)c1` the growth was 101% (inactive). For `COc1cc2oc(-c3cccc(C(=O)Nc4ccc5c(c4)OCO5)c3)cc(=O)c2c(O)c1OC`, the growth was 54.6% (inactive). For `Cc1c2ncccc2nc2[nH]c3ccc(OCCN(C)C)cc3c12`, the growth was -34.7% (active). For `O=C(CSCC(=O)N/N=C/c1ccccc1O)N/N=C\c1ccccc1O`, the growth was 15.6% (inactive). For `O=C(Nc1cc(-c2ccccc2)[nH]n1)c1ccc(Cl)cc1`, the growth was 73% (inactive). For `CC1CCCC(CC(N)=O)CC1` (stereo not drawn), the growth was 97.9% (inactive). `CN1CCN(C(=O)OCc2ccc3c(Cl)cc(Cl)c(O)c3n2)CC1` was tested, and the growth was 67.1% (inactive). In the case of `CC(=O)c1ccc2c(c1)N(CCCN1CCN(CCO)CC1)c1ccccc1S2`, the growth is reported as 92.3% (inactive) and -79% (active). With `CN(C)CCN1C(=O)c2cccc3c(-c4ccc(-c5nc6c7ccccc7c7ccccc7c6[nH]5)cc4)ccc(c23)C1=O` the growth was 108% (inactive). In the case of `CN(C)CCOC1(Cc2ccc(Cl)cc2Cl)CCC(C(C)(C)C)CC1` (stereo not drawn), the growth is reported as -77.6% (active) and -87.3% (active). In the case of `S=C1SCN(CCc2ccccc2)CN1CCc1ccccc1`, the growth is reported as 9.02% (active). With `c1cc(OCCN2CCCCC2)ccc1CNc1ccc2nc(CCC3CCCCC3)[nH]c2c1` the growth was 27.4% (inactive). For `COc1ccc2nccc(/C=C/c3ccnc4ccc(OC)cc34)c2c1`, the growth was 110% (inactive). `COc1ccc(C(C)=O)c(OC)c1` was tested, and the growth was 97.7% (inactive). With `Cc1[nH]c(C(=O)Nc2ccccc2OC2CCNC2)c(Cl)c1Cl` (stereo not drawn) the growth was 53.8% (inactive). In the case of `OC(c1cc(-c2ccc(C(F)(F)F)cc2)nc(C(F)(F)F)c1)C1CCCCN1` (stereo not drawn), the growth is reported as -88.4% (active) and -89.6% (active) and -76.3% (active). For `C(=N\Nc1nnc2n1N=C(c1ccccc1)CS2)/c1ccc(OCc2ccccc2)cc1`, the growth was 88.9% (inactive). In the case of `CC(=O)Oc1cc(C(=O)O)cc(OC(C)=O)c1OC(C)=O`, the growth is reported as 98.6% (inactive) and 108% (inactive). In the case of `O=C(CCCCCCSc1nc(-c2ccccc2)cc(-c2ccc(Cl)cc2)n1)NO`, the growth is reported as 4.78% (active). For `CCOC(=O)c1c(C)cc(=O)oc1C`, the growth was 105% (inactive). `COc1ccc2c(c1)sc1nc(-c3ccccc3)c(-c3ccc(O)c(OC)c3)n12` was tested, and the growth was 107% (inactive).
